PubChem BioAssay (EPA / NIEHS)
“And” between values parts separate entries of the source, which are not always exact repeats. Equal entries are not always repeated. Records with an inconclusive call do not appear. A structure can be active in one record and inactive in another. The source made the active and inactive calls. Rule for the calls, unless noted: active = hit-call score of the fitted dose curve at least 0.9, where 1 is the maximum; inconclusive = response in the unintended direction; inactive = score below 0.9.

Key:
[1] = ATG_TAL_CIS: Attagene CIS-FACTORIAL HepG2 Assay for human TAL Basal Promoter (AID 2282966; active = hit-call score of the fitted dose curve at least 0.9, where 1 is the maximum; inactive = score below 0.9;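 note: background control endpoint measuring basal TAL promoter reporter mRNA not a specific factor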); conditions: HepG2 Attagene cis-factorial TAL promoter reporter; actives raise or lower the signal
In short: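 Fluorescence of labelled reporter cDNA fragments, resolved by capillary electrophoresis, gave the readout. Human HepG2 liver cells carried transiently transfected cis-element reporter units and were treated for 24 hours; activity was fitted bidirectionally against DMSO.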

[2] = ATG_TGFb_CIS: Attagene CIS-FACTORIAL HepG2 Assay for human Transforming Growth Factor (TGF) (AID 2282967; active = hit-call score of the fitted dose curve at least 0.9, where 1 is the maximum; inactive = score below 0.9); conditions: HepG2 Attagene CIS TGFb reporter, mRNA transcription; actives raise or lower the signal
In short: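 Transient MRTU transfection of HepG2 (FuGene 6). Dose 24 h. TriZol RNA, oligo(dT) RT, PCR, 6-FAM primer extension, HpaI cut, CE. Bidirectional fit, DMSO = baseline.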

[3] = ATG_VDRE_CIS: Attagene CIS-FACTORIAL HepG2 Assay for human Vitamin D Receptor Element (VDRE) (AID 2282968; active = hit-call score of the fitted dose curve at least 0.9, where 1 is the maximum; inactive = score below 0.9); conditions: HepG2 VDRE cis-reporter transcription, actives raise or lower the signal
In short: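 HepG2 cells transiently transfected with cis-element reporter units, dosed 24 h; reporter mRNA measured by RT-PCR, 6-FAM labeling, HpaI digestion and capillary electrophoresis. Activity fitted bidirectionally against DMSO baseline.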

[4] = biological target: Nuclear receptor subfamily 1 group I member 3 (Homo sapiens) (UniProt Q14994); test: ATG_CAR_TRANS: Attagene TRANS-FACTORIAL HepG2 Assay for human Constitutive Androstane Receptor (CAR) (AID 2282969); conditions: HepG2 Attagene TRANS-FACTORIAL CAR reporter;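 note: activators raise reporter mRNA above DMSO so AC50 marks induction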
In short: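 HepG2 cells transiently transfected with multiplexed GAL4-UAS reporter units expressing chimeric NR-Gal4 proteins; compound exposure 24 h. Reporter mRNA measured by RT-PCR, 6-FAM labelling, HpaI digestion and capillary electrophoresis; gain-of-signal fitted against DMSO baseline.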

[5] = biological target: Estrogen receptor (Homo sapiens) (UniProt P03372); test: ATG_ERa_TRANS: Attagene TRANS-FACTORIAL HepG2 Assay for human Estrogen Receptor alpha (ERa) (AID 2282970); conditions: HepG2 Attagene TRANS ERa GAL4 reporter, mRNA
In short: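 Human liver HepG2, transient transfection of multiple GAL4-UAS reporter units; TRANS format (exogenous NR-Gal4 chimera). 24 h dosing. Readout: reporter mRNA, RT-PCR, 6-FAM primer extension, HpaI digest, capillary electrophoresis. Positive direction vs DMSO.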

[6] = ATG_M_19_TRANS: Attagene TRANS-FACTORIAL HepG2 Assay for M19 Transcription Factor (Internal Marker) (AID 2282974); conditions: HepG2 Attagene TRANS-FACTORIAL M19 internal marker reporter
In short: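 Using RT-PCR and capillary electrophoresis, reporter mRNA from transiently transfected human HepG2 cells was quantified following 24 h exposure; activity was fitted in the positive direction against DMSO.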

[7] = ATG_GAL4_TRANS: Attagene TRANS-FACTORIAL HepG2 Assay for GAL4 (Internal Marker) (AID 2282976); conditions: HepG2 Attagene TRANS GAL4 internal marker reporter
In short: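 First, HepG2 cells were transfected with reporter units under GAL4-UAS control. Next, they were treated with chemical for 24 h. Finally, RNA was reverse-transcribed, PCR-amplified, FAM-labelled and resolved by capillary electrophoresis, with induction scored against DMSO.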

[8] = biological target: Glucocorticoid receptor (Homo sapiens) (UniProt P04150); test: ATG_GR_TRANS: Attagene TRANS-FACTORIAL HepG2 Assay for human Glucocorticoid Receptor (GR) (AID 2282978); conditions: HepG2 Attagene TRANS GR reporter, mRNA transcription;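 note: activators score as hits since higher reporter transcript over DMSO is fitted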
In short: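 Exogenous NR-GAL4 fusion activity was assessed through induced GAL4-UAS reporter transcripts in transfected human HepG2 cells, quantified after 24 h by RT-PCR and fluorescent capillary electrophoresis with DMSO as baseline.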

[9] = biological target: Oxysterols receptor LXR-beta (Homo sapiens) (UniProt P55055); test: ATG_LXRb_TRANS: Attagene TRANS-FACTORIAL HepG2 Assay for human Liver X Receptor beta (LXRb) (AID 2282981); conditions: HepG2 Attagene TRANS GAL4-LXRb reporter, mRNA
In short: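 HepG2 cells transiently transfected with multiple reporter transcription units carrying chimeric NR-Gal4 proteins acting on GAL4-UAS reporters; compound exposure 24 h. Reporter mRNA quantified by RT-PCR, 6-FAM labelling, HpaI digestion and capillary electrophoresis; gain of signal versus DMSO.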

[10] = ATG_M_06_TRANS: Attagene TRANS-FACTORIAL HepG2 Assay for M06 Transcription Factor (Internal Marker) (AID 2282983); conditions: HepG2 Attagene TRANS M06 internal marker reporter;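 note: reporter transcript level by RT-PCR then capillary electrophoresis fluorescence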
In short: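 Transfect HepG2 with MRTUs → dose compounds 24 h → isolate RNA, oligo(dT) RT → PCR with reporter primers → 6-FAM primer extension → HpaI digest → CE fragment analysis. Positive direction vs DMSO.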

[11] = ATG_M_32_TRANS: Attagene TRANS-FACTORIAL HepG2 Assay for M32 Transcription Factor (Internal Marker) (AID 2282984); conditions: HepG2 Attagene TRANS M32 internal marker reporter;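 note: transcript level of a background control reporter unit measured by RT-PCR and capillary electrophoresis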
In short: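 HepG2 cells transiently transfected with multiple GAL4-UAS reporter transcription units, dosed for 24 hours; reporter mRNA quantified by RT-PCR, 6-FAM primer extension, HpaI digestion and capillary electrophoresis. Gain-of-signal fitted versus DMSO baseline; internal background-control marker.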

[12] = biological target: Nuclear receptor subfamily 4 group A member 2 (Homo sapiens) (UniProt P43354); test: ATG_NURR1_TRANS: Attagene TRANS-FACTORIAL HepG2 Assay for human Nuclear Receptor Related Protein 1 (NURR1) (AID 2282985); conditions: HepG2 Attagene TRANS reporter, mRNA readout
In short: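 HepG2 cells transiently transfected with GAL4-UAS reporter units and chimeric NR-Gal4 constructs; chemical exposure 24 h. Reporter mRNA quantified by RT-PCR, fluorescent labelling and capillary electrophoresis; gain of signal fitted relative to DMSO baseline.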

[13] = biological target: Transcriptional activator Myb (Homo sapiens) (UniProt P10242); test: ATG_Myb_CIS: Attagene CIS-FACTORIAL HepG2 Assay for human Myeloblastosis (Myb) Proto-Oncogene Transcription Factor (AID 2282986; active = hit-call score of the fitted dose curve at least 0.9, where 1 is the maximum; inactive = score below 0.9); conditions: HepG2 Attagene CIS-FACTORIAL Myb reporter transcription; actives raise or lower the signal
In short: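 In this HepG2 transient-transfection format, cis-regulated reporter mRNA is quantified 24 h post-dosing by RT-PCR with capillary electrophoresis, fitted bidirectionally to DMSO baseline.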

[14] = biological target: X-box-binding protein 1 (Homo sapiens) (UniProt P17861); test: ATG_Xbp1_CIS: Attagene CIS-FACTORIAL HepG2 Assay for human X-box Binding Protein 1 (XBP1) (AID 2282972; active = hit-call score of the fitted dose curve at least 0.9, where 1 is the maximum; inactive = score below 0.9); conditions: HepG2 XBP1 cis-element reporter, Attagene multiplex; actives raise or lower the signal
In short: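 Fluorescence-labelled cDNA fragments from reporter transcripts, separated by capillary electrophoresis, give the signal. Source: HepG2 cells transfected with promoter-driven reporter units, harvested 24 h post-dose. DMSO served as reference for bidirectional curve fitting.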

[15] = biological target: Bile acid receptor (Homo sapiens) (UniProt Q96RI1); test: ATG_FXR_TRANS: Attagene TRANS-FACTORIAL HepG2 Assay for Farnesoid X Receptor (FXR) (AID 2282979); conditions: HepG2 Attagene TRANS FXR-GAL4 reporter transcription;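 note: hits raise reporter mRNA above DMSO so AC50 marks FXR activation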
In short: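 Transient transfection of HepG2 with multiplexed GAL4-UAS reporter units; exogenous FXR-GAL4 chimera. Dose 24 h → TriZol RNA → oligo(dT) RT → PCR, 6-FAM primer extension, HpaI cut → CE. Gain vs DMSO.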

[16] = biological target: Steroid hormone receptor ERR1 (Homo sapiens) (UniProt P11474); test: ATG_ERRa_TRANS: Attagene TRANS-FACTORIAL HepG2 Assay for human Estrogen-Related Receptor alpha (ERRa) (AID 2282971); conditions: HepG2 Attagene TRANS reporter, ERRa transactivation
In short: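 Reporter transcript induction was quantified by RT-PCR and capillary electrophoresis of FAM-labelled, HpaI-cut products after 24 h treatment of HepG2 cells carrying transiently transfected GAL4-UAS reporter units and an exogenous ERRa-Gal4 fusion; activity scored as increase over DMSO.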

[17] = biological target: Estrogen-related receptor gamma (Homo sapiens) (UniProt P62508); test: ATG_ERRg_TRANS: Attagene TRANS-FACTORIAL HepG2 Assay for human Estrogen-Related Receptor gamma (ERRg) (AID 2282977); conditions: HepG2 Attagene TRANS reporter, ERRg transactivation;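 note: hits increase reporter signal over DMSO so potencies reflect activators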
In short: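 Transient HepG2 transfectants, 24 h compound exposure, GAL4-UAS reporter mRNA by RT-PCR/6-FAM labelling/capillary electrophoresis; positive direction vs DMSO.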

[18] = biological target: Hepatocyte nuclear factor 4-alpha (Homo sapiens) (UniProt P41235); test: ATG_HNF4a_TRANS: Attagene TRANS-FACTORIAL HepG2 Assay for human Hepatocyte Nuclear Factor 4 alpha (HNF4a) (AID 2282982); conditions: HepG2 HNF4a transactivation reporter, mRNA readout
In short: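 HepG2 cells transiently transfected with multiplexed GAL4-UAS reporter units responsive to chimeric NR-GAL4 proteins; compound exposure 24 h. Reporter mRNA quantified by RT-PCR, 6-FAM labelling, HpaI digestion and capillary electrophoresis; gain of signal versus DMSO baseline.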

[19] = biological target: Androgen receptor (Homo sapiens) (UniProt P10275); test: ATG_AR_TRANS: Attagene TRANS-FACTORIAL HepG2 Assay for human Androgen Receptor (AR) (AID 2282973); conditions: HepG2 Attagene TRANS-FACTORIAL AR reporter transcription
In short: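 Steps: transfect HepG2 with multiple GAL4-UAS reporter transcription units (TRANS format, exogenous NR-Gal4 protein); dose 24 h; isolate RNA, reverse-transcribe, PCR-amplify, FAM-label, HpaI-digest; resolve by capillary electrophoresis. Positive direction vs DMSO.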

Measured: AC50

Chain of Estrogen receptor (Homo sapiens) (P03372 whole entry, looked up, the tested form may be a part): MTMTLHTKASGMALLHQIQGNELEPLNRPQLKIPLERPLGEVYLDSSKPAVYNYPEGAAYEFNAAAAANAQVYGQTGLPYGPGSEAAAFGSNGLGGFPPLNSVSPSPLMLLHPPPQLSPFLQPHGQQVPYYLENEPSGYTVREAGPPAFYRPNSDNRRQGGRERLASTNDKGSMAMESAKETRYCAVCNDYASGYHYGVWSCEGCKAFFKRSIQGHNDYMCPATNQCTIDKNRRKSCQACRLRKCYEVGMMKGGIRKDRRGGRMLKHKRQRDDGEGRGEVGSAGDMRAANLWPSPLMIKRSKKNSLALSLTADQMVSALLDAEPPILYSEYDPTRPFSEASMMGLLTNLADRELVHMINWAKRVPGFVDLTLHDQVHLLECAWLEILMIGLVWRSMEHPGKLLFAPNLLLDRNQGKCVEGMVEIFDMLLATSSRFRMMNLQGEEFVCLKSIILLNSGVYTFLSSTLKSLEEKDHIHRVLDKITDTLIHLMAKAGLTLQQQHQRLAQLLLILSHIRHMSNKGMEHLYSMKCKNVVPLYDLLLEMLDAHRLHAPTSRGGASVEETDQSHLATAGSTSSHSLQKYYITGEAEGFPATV
Chain of Nuclear receptor subfamily 4 group A member 2 (Homo sapiens) (P43354 whole entry, looked up, the tested form may be a part): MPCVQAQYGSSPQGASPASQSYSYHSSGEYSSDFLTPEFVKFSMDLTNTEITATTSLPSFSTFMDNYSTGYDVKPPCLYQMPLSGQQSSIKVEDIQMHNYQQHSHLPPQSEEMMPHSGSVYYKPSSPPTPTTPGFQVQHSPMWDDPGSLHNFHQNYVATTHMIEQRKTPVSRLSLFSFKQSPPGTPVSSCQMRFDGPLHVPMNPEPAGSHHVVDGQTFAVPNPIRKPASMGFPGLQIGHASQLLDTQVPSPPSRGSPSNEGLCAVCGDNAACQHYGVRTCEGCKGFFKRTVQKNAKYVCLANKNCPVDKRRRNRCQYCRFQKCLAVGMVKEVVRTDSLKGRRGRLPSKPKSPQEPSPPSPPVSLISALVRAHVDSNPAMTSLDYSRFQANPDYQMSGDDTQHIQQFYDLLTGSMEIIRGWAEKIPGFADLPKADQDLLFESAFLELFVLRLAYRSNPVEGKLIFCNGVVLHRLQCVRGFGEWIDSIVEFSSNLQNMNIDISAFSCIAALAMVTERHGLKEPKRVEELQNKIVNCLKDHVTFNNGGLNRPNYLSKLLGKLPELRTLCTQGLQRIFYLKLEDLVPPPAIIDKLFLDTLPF
Chain of Glucocorticoid receptor (Homo sapiens) (P04150 whole entry, looked up, the tested form may be a part): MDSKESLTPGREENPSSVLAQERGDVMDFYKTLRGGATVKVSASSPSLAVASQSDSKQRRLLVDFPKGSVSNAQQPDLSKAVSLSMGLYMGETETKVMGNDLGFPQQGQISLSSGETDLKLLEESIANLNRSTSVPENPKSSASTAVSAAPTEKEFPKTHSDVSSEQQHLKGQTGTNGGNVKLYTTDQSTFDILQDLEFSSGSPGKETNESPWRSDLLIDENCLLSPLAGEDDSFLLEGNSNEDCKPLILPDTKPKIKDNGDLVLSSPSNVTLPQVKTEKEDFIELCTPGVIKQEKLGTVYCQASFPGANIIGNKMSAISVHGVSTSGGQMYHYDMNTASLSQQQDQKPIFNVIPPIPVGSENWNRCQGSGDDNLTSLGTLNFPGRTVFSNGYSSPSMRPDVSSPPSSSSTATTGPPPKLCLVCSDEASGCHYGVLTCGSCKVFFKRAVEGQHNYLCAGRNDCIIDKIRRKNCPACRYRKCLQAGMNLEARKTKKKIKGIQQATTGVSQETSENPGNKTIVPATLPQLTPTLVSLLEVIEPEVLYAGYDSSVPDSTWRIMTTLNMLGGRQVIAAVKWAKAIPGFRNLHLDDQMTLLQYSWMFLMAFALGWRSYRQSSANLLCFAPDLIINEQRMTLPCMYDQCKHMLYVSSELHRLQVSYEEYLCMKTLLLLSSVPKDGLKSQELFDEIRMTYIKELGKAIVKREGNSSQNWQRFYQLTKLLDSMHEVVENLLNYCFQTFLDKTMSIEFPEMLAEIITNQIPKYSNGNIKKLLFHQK
Chain of Transcriptional activator Myb (Homo sapiens) (P10242 whole entry, looked up): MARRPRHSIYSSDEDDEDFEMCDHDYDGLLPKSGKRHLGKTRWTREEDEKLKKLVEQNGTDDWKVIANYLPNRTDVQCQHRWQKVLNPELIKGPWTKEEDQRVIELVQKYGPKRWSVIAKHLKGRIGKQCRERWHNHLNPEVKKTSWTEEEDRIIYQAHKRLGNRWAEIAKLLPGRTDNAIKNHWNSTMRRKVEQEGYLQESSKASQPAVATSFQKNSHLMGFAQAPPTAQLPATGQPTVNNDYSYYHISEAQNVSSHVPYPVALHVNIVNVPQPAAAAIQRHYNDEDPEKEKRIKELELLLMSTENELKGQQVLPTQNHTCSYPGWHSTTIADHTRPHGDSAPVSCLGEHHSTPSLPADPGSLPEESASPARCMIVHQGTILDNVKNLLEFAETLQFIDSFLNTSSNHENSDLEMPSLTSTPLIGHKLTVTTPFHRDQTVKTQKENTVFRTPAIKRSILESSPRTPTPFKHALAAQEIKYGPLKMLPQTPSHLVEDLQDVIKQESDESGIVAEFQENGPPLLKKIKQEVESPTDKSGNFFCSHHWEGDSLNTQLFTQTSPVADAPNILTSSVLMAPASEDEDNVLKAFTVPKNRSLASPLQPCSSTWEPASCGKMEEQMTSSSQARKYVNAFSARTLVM
Chain of Nuclear receptor subfamily 1 group I member 3 (Homo sapiens) (Q14994 whole entry, looked up, the tested form may be a part): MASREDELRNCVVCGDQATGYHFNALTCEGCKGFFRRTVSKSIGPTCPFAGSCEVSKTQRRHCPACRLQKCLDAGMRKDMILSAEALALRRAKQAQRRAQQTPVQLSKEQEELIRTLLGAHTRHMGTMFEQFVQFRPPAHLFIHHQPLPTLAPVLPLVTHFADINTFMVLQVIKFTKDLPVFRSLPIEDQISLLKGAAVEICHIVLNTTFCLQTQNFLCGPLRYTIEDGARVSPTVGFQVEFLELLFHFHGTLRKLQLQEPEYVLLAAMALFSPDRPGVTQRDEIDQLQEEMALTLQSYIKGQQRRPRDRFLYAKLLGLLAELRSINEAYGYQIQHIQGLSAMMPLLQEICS
Chain of Bile acid receptor (Homo sapiens) (Q96RI1 whole entry, looked up, the tested form may be a part): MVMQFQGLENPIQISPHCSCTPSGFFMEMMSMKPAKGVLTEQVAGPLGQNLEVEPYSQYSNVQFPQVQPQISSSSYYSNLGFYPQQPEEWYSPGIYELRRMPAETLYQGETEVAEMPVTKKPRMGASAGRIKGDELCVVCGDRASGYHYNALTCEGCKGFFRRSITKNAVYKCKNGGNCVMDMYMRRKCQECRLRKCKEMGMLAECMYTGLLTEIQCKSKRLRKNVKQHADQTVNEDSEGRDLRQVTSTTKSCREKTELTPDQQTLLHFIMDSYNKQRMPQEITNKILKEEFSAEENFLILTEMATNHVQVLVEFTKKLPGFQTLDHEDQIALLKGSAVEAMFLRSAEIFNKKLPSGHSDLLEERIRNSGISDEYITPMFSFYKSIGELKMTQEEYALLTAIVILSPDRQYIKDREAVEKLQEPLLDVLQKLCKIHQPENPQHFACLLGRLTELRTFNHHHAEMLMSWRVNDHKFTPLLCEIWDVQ
Chain of Oxysterols receptor LXR-beta (Homo sapiens) (P55055 whole entry, looked up, the tested form may be a part): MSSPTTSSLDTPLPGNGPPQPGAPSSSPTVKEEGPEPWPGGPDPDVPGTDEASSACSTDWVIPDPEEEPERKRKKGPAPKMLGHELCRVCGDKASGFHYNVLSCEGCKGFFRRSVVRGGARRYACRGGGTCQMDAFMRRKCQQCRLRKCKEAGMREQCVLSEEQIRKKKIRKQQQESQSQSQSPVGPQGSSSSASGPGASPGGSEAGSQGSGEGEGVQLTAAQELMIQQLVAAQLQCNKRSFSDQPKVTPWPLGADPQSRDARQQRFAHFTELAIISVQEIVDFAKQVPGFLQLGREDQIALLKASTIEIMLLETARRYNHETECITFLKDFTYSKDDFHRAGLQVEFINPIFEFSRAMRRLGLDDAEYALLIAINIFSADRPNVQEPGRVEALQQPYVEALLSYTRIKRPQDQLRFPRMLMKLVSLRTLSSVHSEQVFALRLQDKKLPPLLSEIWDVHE
Chain of X-box-binding protein 1 (Homo sapiens) (P17861 whole entry, looked up, the tested form may be a part): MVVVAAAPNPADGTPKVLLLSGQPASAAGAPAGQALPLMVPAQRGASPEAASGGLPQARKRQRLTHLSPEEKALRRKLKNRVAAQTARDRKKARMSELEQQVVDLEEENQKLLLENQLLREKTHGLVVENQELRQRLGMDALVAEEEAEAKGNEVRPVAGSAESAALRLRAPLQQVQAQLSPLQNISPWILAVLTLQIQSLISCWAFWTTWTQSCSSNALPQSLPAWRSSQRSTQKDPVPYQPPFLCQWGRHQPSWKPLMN
Chain of Hepatocyte nuclear factor 4-alpha (Homo sapiens) (P41235 whole entry, looked up, the tested form may be a part): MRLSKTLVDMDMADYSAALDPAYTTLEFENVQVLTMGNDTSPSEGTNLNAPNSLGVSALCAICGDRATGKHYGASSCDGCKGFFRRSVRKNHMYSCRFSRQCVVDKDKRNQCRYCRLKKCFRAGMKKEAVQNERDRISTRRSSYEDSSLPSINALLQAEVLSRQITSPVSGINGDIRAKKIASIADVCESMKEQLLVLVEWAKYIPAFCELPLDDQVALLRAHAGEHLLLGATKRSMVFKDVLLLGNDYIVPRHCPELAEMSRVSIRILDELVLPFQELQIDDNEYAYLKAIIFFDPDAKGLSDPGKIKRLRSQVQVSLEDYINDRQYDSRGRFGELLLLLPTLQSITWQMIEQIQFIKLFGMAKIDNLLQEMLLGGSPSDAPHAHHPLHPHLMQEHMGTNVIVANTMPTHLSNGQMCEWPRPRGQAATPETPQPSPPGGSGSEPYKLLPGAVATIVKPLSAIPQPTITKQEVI

Sc1ccccc1
active: [3] 27.1 µM | [5] 27.1 µM and 42.2 µM
inactive: [1] | [2] | [3] | [4] | [6] | [7] | [8] | [9] | [10] | [11] | [12] | [13]

CO/C=C(/C(=O)OC)c1ccccc1COc1cccc(C(F)(F)F)n1
active: [3] 11.9 µM | [14] 7.76 µM | [12] 29.3 µM
inactive: [1] | [2] | [4] | [6] | [15] | [11] | [13]

O=S(=O)(O)C(F)(F)C(F)(F)C(F)(F)C(F)(F)C(F)(F)C(F)(F)F
active: [5] 105 µM
inactive: [1] | [2] | [3] | [4] | [5] | [14] | [6] | [7] | [8] | [15] | [9] | [10] | [11] | [12] | [13]

CCCCCCCCOC(=O)c1ccccc1C(=O)OCCCCCCCC
inactive: [1] | [2] | [3] | [4] | [14] | [6] | [15] | [11] | [13]

CC(C)C(=O)OCC(C)(C)C(OC(=O)C(C)C)C(C)C (stereo unspecified)
active: [5] 52.8 µM
inactive: [1] | [2] | [3] | [4] | [14] | [6] | [7] | [9] | [12] | [13]

CN(C)CCO
not listed: [5] | [14] | [15] | [19]
inactive: all other assays above

CCOC(=O)C(O)(c1ccc(Cl)cc1)c1ccc(Cl)cc1
active: [3] 11.1 µM
not listed: [9] | [12] | [15] | [16] | [17] | [18]
inactive: all other assays above

Cc1cc(-c2ccc(N)c(C)c2)ccc1N
active: [5] 8.74 µM and 6.68 µM
not listed: [8] | [14] | [15] | [16] | [17] | [19]
inactive: all other assays above
